Screens deposited in PubChem by Johns Hopkins Ion Channel Center.
CHT inh: human CHT choline transport inhibition; Q9GZV3; CHT-expressing cells, membrane potential dye, choline response; hits give low values; B-score at 10 µM; 0.86% of 310,000 active;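 active means B-score over 3 SD under the library average, and starting fluorescence ratio not unusually high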;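 further: choline stimulus applied at its EC90 after an EC20 pre-addition; B-score computed on integrated fluorescence ratio after choline addition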
Target sequence (Q9GZV3 whole entry, looked up): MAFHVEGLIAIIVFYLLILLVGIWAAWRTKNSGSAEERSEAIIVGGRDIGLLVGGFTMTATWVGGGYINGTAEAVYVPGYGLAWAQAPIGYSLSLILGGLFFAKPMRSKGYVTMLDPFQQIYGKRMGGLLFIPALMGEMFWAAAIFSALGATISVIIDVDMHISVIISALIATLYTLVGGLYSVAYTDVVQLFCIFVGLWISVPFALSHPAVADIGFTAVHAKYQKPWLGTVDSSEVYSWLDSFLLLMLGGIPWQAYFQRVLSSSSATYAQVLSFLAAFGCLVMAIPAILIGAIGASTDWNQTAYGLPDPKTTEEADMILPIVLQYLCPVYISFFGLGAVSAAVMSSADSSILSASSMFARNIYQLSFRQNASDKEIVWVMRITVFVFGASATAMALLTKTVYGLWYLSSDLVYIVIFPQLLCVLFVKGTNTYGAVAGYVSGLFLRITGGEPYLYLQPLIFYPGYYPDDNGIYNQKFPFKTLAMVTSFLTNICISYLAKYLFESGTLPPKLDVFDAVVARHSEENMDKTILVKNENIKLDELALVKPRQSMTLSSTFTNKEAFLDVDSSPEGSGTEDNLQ
TMEM16A inh: inhibitors of mouse TMEM16A calcium-activated chloride channel. Q8BHY3. HEK293 TMEM16A/YFP iodide influx fluorescence, ionomycin. normalized B-score (activity score, 25-100; higher = stronger inhibition) at 10 µM. 1.2% of 310,000 active;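 active means ratio plate-corrected score three or more library SD toward inhibition, starting fluorescence score within five deviations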;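 further: score derived from kinetic fluorescence span divided by baseline fluorescence per well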
TMEM16A act: activates or potentiates the mouse TMEM16A chloride channel. Q8BHY3. HEK293 TMEM16A/YFP-H148Q/I152L, iodide quench fluorescence; hits give low values. B-score at 10 µM. 0.3% of 340,000 active. AID 623877;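 active means fluorescence-ratio B-score plate-corrected deviation score at least 3 library SD below zero, with starting fluorescence score within 5 deviations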;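 further: channel opened by trigger with iodide after compound preincubation; score built on the fluorescence ratio of max minus min over baseline; more negative score means more quench and so TMEM16A activation or potentiation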
CHT PAM: allosterically activates the human high affinity choline transporter; CHT-expressing cells, membrane potential dye, choline EC20; hits give high values; LV-AA mutant CHT in HEK293 cells; B-score at 10 µM; Q9GZV3; 0.49% of 310,000 active;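 active means initial fluorescence not abnormally high and integrated response B-score, plate-corrected, over 3 SD above library mean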
* marks the source's active call; other numbers are inactive results. Sampled rows, rich in hits. Any-hit rate of the full collection: about 2.3%.

Screening Cc1cc(=O)oc2cc(O)cc(O)c12 returned TMEM16A act inactive.
For CSc1ccc(COC(=O)c2cc([N+](=O)[O-])ccc2N2CCOCC2)cc1 the results were CHT inh inactive, TMEM16A inh inactive, TMEM16A act inactive and CHT PAM 6.3*.
Cc1ccc(S(=O)(=O)NCCC(=O)N2CCN(c3ccccc3)CC2)cc1C was read as TMEM16A act inactive.
Screening CCN(CC)CCCN=C1N[C@@H](c2cccc(C(F)(F)F)c2)C(C(=O)OC)=C(C)N1CC returned TMEM16A act inactive.
COc1ccc(-c2cc(C(F)(F)F)nc(SCC(=O)N3CC(C)OC(C)C3)n2)cc1OC (configuration not stated) was read as TMEM16A act -4.6*.
For Cc1ccccc1-n1c2nc(=O)n(C)c(=O)c-2cc2ccccc21 the results were CHT inh inactive, TMEM16A inh 100*, TMEM16A act inactive and CHT PAM inactive.
Screening O=C1/C(=C/c2ccc(O)cc2)SC(=S)N1CC1CCCO1 (configuration not stated) returned CHT inh inactive, TMEM16A inh inactive, TMEM16A act -5.1* and CHT PAM inactive.
Cc1nnc(SCC(=O)Nc2sc3c(c2C(=O)c2ccccc2)CCCC3)s1 was read as CHT inh inactive, TMEM16A inh inactive, TMEM16A act inactive and CHT PAM 8.1*.
C=C1C[C@H]2[C@@H]3C=C(C)C4=CC(=O)CC[C@]4(C)[C@H]3CC[C@]2(C)[C@@]1(OC(C)=O)C(C)=O was read as CHT inh inactive, TMEM16A inh 100*, TMEM16A act inactive and CHT PAM inactive.
Screening CCN(c1ccccc1)S(=O)(=O)c1cc(C(=O)Nc2ccc(Br)cc2)ccc1F returned CHT inh inactive, TMEM16A inh 25*, TMEM16A act inactive and CHT PAM inactive.
For N#CCS(=O)(=O)c1ccccc1 the results were CHT inh inactive, TMEM16A inh inactive, TMEM16A act inactive and CHT PAM inactive.
`C[C@H](CO)N1C[C@H](C)[C@@H](CN(C)S(C)(=O)=O)Oc2ccc(N(C)C)cc2C1=O` gave TMEM16A act inactive.
For COc1cccc(CN(C)C(=O)c2cc(COc3ccc(-n4cncn4)cc3)on2)c1 the results were CHT inh inactive, TMEM16A inh 25*, TMEM16A act inactive and CHT PAM inactive.
For CCCc1nc2oc3c(NCc4ccccn4)ncnc3c2c2c1COC(C)(C)C2 the results were CHT inh inactive, TMEM16A inh inactive, TMEM16A act inactive and CHT PAM inactive.
`CCNC(=O)C(C)Sc1ccc(Cl)cc1` (configuration not stated) gave CHT inh inactive, TMEM16A inh inactive, TMEM16A act inactive and CHT PAM inactive.
`O=C(Cc1cn2ccsc2n1)NCCc1ccc(F)cc1` gave CHT inh inactive, TMEM16A inh inactive, TMEM16A act -49* and CHT PAM inactive.
O=C(O)c1[nH]c2ccccc2c1NS(=O)(=O)c1ccc(F)cc1 was read as CHT inh inactive, TMEM16A inh inactive, TMEM16A act -49* and CHT PAM inactive.
c1cc(CN2CCCCC2)cc(OCCCNc2nc3ccccc3s2)c1 was read as CHT inh inactive, TMEM16A inh inactive, TMEM16A act inactive and CHT PAM inactive.
`CCOc1ccc(C(C)C)cc1S(=O)(=O)N1CCN(C(=O)c2ccco2)CC1` gave CHT inh inactive, TMEM16A inh inactive, TMEM16A act inactive and CHT PAM inactive.
Screening O=C(CSc1ccccc1)NCCCN1CCOCC1 returned CHT inh inactive, TMEM16A inh inactive, TMEM16A act -11* and CHT PAM inactive.
`Cn1c(C(=O)O)c(CC(=O)Nc2ccccc2F)c2ccccc21` gave CHT inh inactive, TMEM16A inh inactive, TMEM16A act inactive and CHT PAM inactive.
`O=C(CCc1ccc(S(=O)(=O)N2CCOCC2)cc1)Nc1nc(COc2ccccc2)cs1` gave CHT inh inactive, TMEM16A inh 25*, TMEM16A act inactive and CHT PAM inactive.
Screening C=CCNC(=O)C1CCN(S(=O)(=O)c2ccc3ccccc3c2)CC1 returned CHT inh inactive, TMEM16A inh inactive, TMEM16A act inactive and CHT PAM inactive.
For Cc1cccc(C)c1NC(=O)CNC(=O)c1cccc(S(=O)(=O)NCc2cccs2)c1 the results were TMEM16A act inactive.
Screening O=[N+]([O-])c1ccc(CSc2ccc(S(=O)(=O)N3CCCCC3)cn2)cc1 returned TMEM16A act inactive.
Screening CCOc1ccccc1NC(=O)NC(C)c1ccc2c(c1)OCO2 (configuration not stated) returned CHT inh inactive, TMEM16A inh inactive, TMEM16A act inactive and CHT PAM inactive.
For CC(Oc1ccc2c(-c3ccccc3)cc(=O)oc2c1)C(=O)O (configuration not stated) the results were CHT inh inactive, TMEM16A inh inactive, TMEM16A act inactive and CHT PAM inactive.
Screening N#CC1=C(N)Oc2cc(O)c(Cl)cc2C1c1cccnc1 (configuration not stated) returned CHT inh inactive, TMEM16A inh inactive, TMEM16A act -5.2* and CHT PAM inactive.
`C/C=C(\C)C(=O)OC1[C@H](OC(C)=O)C2(CO)C(CC1(C)C)C1=CCC3C4(C)CCC(O[C@@H]5O[C@H](C(=O)O)[C@@H](O[C@@H]6O[C@H](CO)[C@@H](O)[C@H](O)[C@H]6O)[C@H](O)[C@H]5O[C@H]5O[C@H](CO)[C@@H](O)[C@H](O)[C@H]5O)[C@](C)(CO)C4CCC3(C)[C@]1(C)C[C@H]2O` (some centres not stated) gave TMEM16A act -16*.
COc1ccc(-n2c(=O)cc(N3CCN(c4ccccc4OC)CC3)[nH]c2=O)cc1 was read as CHT inh inactive, TMEM16A inh inactive, TMEM16A act inactive and CHT PAM inactive.
Screening O=C(C1CCCC1)N1CCC(CO)(Cc2ccccc2Cl)CC1 returned CHT inh inactive, TMEM16A inh inactive, TMEM16A act inactive and CHT PAM inactive.
Cc1ccc(NC(=O)c2nc3nccc(C)n3n2)cc1S(=O)(=O)N1CCCCC1 was read as TMEM16A act inactive.
`COc1ccc(C2(C(=O)Nc3ccc(S(N)(=O)=O)cc3)CCCC2)cc1` gave CHT inh inactive, TMEM16A inh inactive, TMEM16A act -5.1* and CHT PAM inactive.
`COc1ccc(-c2noc(CCC(=O)N3CCN(c4cccc(C(F)(F)F)c4)CC3)n2)cc1` gave CHT inh inactive, TMEM16A inh 100*, TMEM16A act inactive and CHT PAM inactive.
`COc1ccc(NC(=O)CC2C(=O)N(CCc3ccccc3)C(=S)N2Cc2cccnc2)cc1` (configuration not stated) gave CHT inh inactive, TMEM16A inh 25*, TMEM16A act inactive and CHT PAM inactive.
CC(Oc1ccccc1)C(=O)N1CCC2(CC1)Oc1ccc(Cl)cc1C(=O)C21CC(c2ccccc2)=NO1 (configuration not stated) was read as CHT inh inactive, TMEM16A inh inactive and CHT PAM inactive.
For COC(=O)C(Cc1ccc(OC(=O)c2ccc(C(F)(F)F)cc2)cc1)N1Cc2ccccc2C1=O (configuration not stated) the results were CHT inh inactive, TMEM16A inh 100*, TMEM16A act inactive and CHT PAM inactive.
